Results filed as inconclusive are left out. Activity calls are given as the source filed them. Calls come from the whole dose curve; as a rule, active = well fitted curve in the direction sought with a large enough effect; inconclusive = small, poorly fitted or top-dose-only effect, or another doubt; inactive = no such curve, though single readings can be large; an effect the other way counts as inactive or inconclusive. Starred links: 1 amine or outer side, 2 acyl side, 3 side chain; linkers in the order of their positions; H or OH if unused. Positions of bridges follow the written chain, without caps; N, C: chain ends. Non-standard residues stand in square brackets, D forms with d. Residues, ends and D or L forms follow the SMILES beside them. ξ: configuration not given here. *: point of attachment. X3 = C[C@@H](Oc1ccc([C@H](N[*:1])C(=O)[*:2])cc1)[C@]1(/C=C\C(=O)[*:3])CO1; d(aIle) = CC[C@H](C)[C@@H](N)C(=O)O; X2 = CC(C)[C@@H](O)C(C)C(=O)*; ξNMeF = CNC(Cc1ccccc1)C(=O)O; ξT = CC(O)C(N)C(=O)O; ξS = NC(CO)C(=O)O
Columns and labels:
[1] = OV-KATE Cancer Cell Toxicity qHTS against the NCATS CANVASS Library (AID 1347345); settings: OV-KATE cells viability, CellTiter-Glo luminescence, 72 h; series mostly up to 38.3 µM
In short: (§1)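 Viability read-out: CellTiter-Glo luminescence after 72 h compound exposure at 37 °C/5% CO2. Cells plated at 1000/well, 4 h pre-incubation; 11-point titration. Bortezomib served as control.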

[2] = UWB1.289 Cancer Cell Toxicity qHTS against the NCATS CANVASS Library (AID 1347347); settings: UWB1.289 viability, CellTiter-Glo luminescence, 72 h; series mostly up to 38.3 µM; note: nearly all actives have a fitted effect of over 60% in size
In short: as §1

[3] = OV-SAHO Cancer Cell Toxicity qHTS against the NCATS CANVASS Library (AID 1347348); settings: OV-SAHO viability, CellTiter-Glo luminescence, 72 h; series mostly up to 38.3 µM; note: nearly all actives have a fitted effect of over 55% in size
In short: as §1

[4] = Panc-1005 Cancer Cell Toxicity qHTS against the NCATS CANVASS Library (AID 1347349); settings: Panc-1005 viability, CellTiter-Glo luminescence, 72 h; series mostly up to 38.3 µM; note: nearly all actives have a fitted effect of over 60% in size
In short: as §1

[5] = UWB1.289-WTBRCA1 Cancer Cell Toxicity qHTS against the NCATS CANVASS Library (AID 1347354); settings: UWB1.289-WTBRCA1 viability, CellTiter-Glo luminescence, 72 h; series mostly up to 38.3 µM
In short: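 Using an ATP-based luminescent reagent after three days of treatment, toxicity is scored across an eleven-concentration range in wells holding 1000 cells each.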

[6] = qHTS for Antimalaria activity screened against the NCATS CANVASS Library (AID 1347380); note: nearly all actives have a fitted effect of over 40% in size; settings: P. falciparum Dd2 growth, SYBR Green fluorescence, 72 h; series mostly up to 28.7 µM
In short: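 Measures proliferation or cytotoxicity against Dd2 blood stages in 72 h cultures, 11-point qHTS dosing, with SYBR Green fluorescence as read-out; dihydroartemisinin titration served as control.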

[7] = qHTS for activators of Nrf2/ARE signaling pathway screened against the NCATS CANVASS Library (AID 1347391); settings: ARE-bla HepG2, beta-lactamase reporter, 16 h; series mostly up to 46.1 µM; note: nearly all actives have a fitted effect of over 60% in size
In short: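 Activation of Nrf2/ARE was scored in ARE-bla HepG2 cells after 16 h compound exposure using CCF4 beta-lactamase fluorescence ratio readings.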

[8] = test system: Zika virus NS2B-NS3 protease (linked construct); assay: Primary screen NINDS Rhodamine qHTS for Zika virus inhibitors (AID 1347160); settings: purified NS2B-NS3 protease, Rhodamine110 substrate fluorescence; series mostly up to 112 µM; note: nearly all actives have a fitted effect of over 55% in size
In short: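 Each compound, titrated, sat 15 min with 25 nM linked protease before 1.5 microM Rhodamine110 substrate went in. Fluorescence gain over the next 15 min, in pH 8.0 Tris with Tween 20, gave Hill-fitted curves.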

[9] = G06 Cancer Cell Toxicity qHTS against the NCATS CANVASS Library (AID 1347368); settings: G06 dog glioma cells, viability ATP luminescence, 72 h; series mostly up to 46.1 µM; note: nearly all actives have a fitted effect of over 60% in size
In short: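 Quantitative HTS in G06 cells (dog glioma): 72 hr treatment, 11 concentrations, then ATP-based luminescent viability readout; bortezomib 0.1 nM–4.6 uM final as reference.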

[10] = qHTS for inhibitors of ER calcium dysfunction: SERCaMP assay screened against the NCATS CANVASS Library (AID 1347393); settings: SH-SY5Y GLuc-SERCaMP (Gaussia luciferase released on ER calcium loss) secretion, thapsigargin, luminescence; series mostly up to 76.6 µM; note: nearly all actives have a fitted effect of over 40% in size
In short: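 qHTS in SH-SY5Y reporter cells: 16 h compound pretreatment, 4 h thapsigargin, then secreted Gaussia luciferase measured by luminescence.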

Measured: Potency
Potency is the fitted concentration of half-maximal effect.

CC[C@]12C=CCN3CC[C@]4(C(=C(C(=O)OC)C1)Nc1ccccc14)[C@@H]32
active: [6] 0.042 µM
inactive: [1] | [2] | [3] | [4] | [5] | [7]

CC[C@@H]1CN2CCc3c([nH]c4cccc(OC)c34)[C@@H]2C[C@@H]1/C(=C\OC)C(=O)OC
active: [3] 14.9 µM | [9] 23.5 µM | [10] 8.6 µM
inactive: [8] | [7]

C=CC(C)(C)[C@@]12C[C@H]3C(=O)N/C(=C\c4cnc[nH]4)C(=O)N3[C@@H]1Nc1ccccc12
active: [10] 34.3 µM
inactive: [1] | [2] | [3] | [4] | [5] | [9] | [6]

COC1C(O)C(C)OC(OC2C(Oc3cccc4c(O)c5c(=O)oc6ccc(C)c7c(=O)oc(c34)c5c67)OC(C)C(O)C2O)C1O (stereo not drawn)
active: [4] 16.8 µM | [9] 9.35 µM
inactive: [7] | [10]

COC1=C(C2=C(OC)C(=O)c3cc4c(c(O)c3C2=O)C(=O)O[C@H](C)C4)C(=O)c2c(cc3c(c2O)C(=O)O[C@H](C)C3)C1=O
inactive: [1] | [3] | [5] | [9] | [6] | [10]
active: [8] 3.3 µM

O[C@H]1C=C[C@@]23CCN(Cc4cc5c(cc42)OCO5)[C@@H]3C1
inactive: [1] | [3] | [4] | [9] | [7] | [10]
active: [2] 11.8 µM

C=C[C@]12C=CCN3CC[C@@]4(c5ccccc5NC(=O)[C@@H]4C1)[C@@H]32
active: [7] 20.9 µM
inactive: [1] | [2] | [3] | [4] | [5]

CCCCC1CC[C@H]2CCCC(CCC)N12 (stereo partly drawn)
inactive: [8] | [1] | [3] | [4] | [5] | [9] | [6] | [7] | [10]

CCCC[C@@H]1CC[C@H]2CCCC(CCCO)N12 (stereo partly drawn)
inactive: [1] | [3] | [4] | [5] | [9] | [7]
active: [6] 0.0106 µM

CO[C@H]([C@@H](C)[C@H]1O[C@]1(C)C[C@H](C)/C=C/C=C(\C)[C@H]1O[C@@H](CC(=O)O)CC[C@@H]1C)[C@@H](C)O
active: [2] 0.0188 µM | [4] 0.0375 µM | [9] 0.0296 µM | [6] 0.0666 µM | [7] 0.0066 µM
inactive: [10]

CO[C@H]1C[C@H](O[C@H]2[C@@H](O)C[C@H](O[C@H]3CC[C@]4(C=O)[C@H]5CC[C@]6(C)C(C7=CC(=O)OC7)CC[C@]6(O)[C@@H]5CC[C@]4(O)C3)O[C@@H]2C)O[C@H](C)[C@H]1O[C@H]1C[C@@H](OC)[C@@H](O[C@@H]2O[C@H](CO)[C@@H](O)[C@H](O)[C@H]2O)[C@@H](C)O1 (stereo partly drawn)
inactive: [3] | [7] | [10]
active: [8] 44 µM | [1] 0.265 µM | [9] 0.264 µM

C[C@]12CC(O)C3[C@@H](CC[C@@H]4C[C@@H](O)CC[C@]34CO)[C@@]1(O)CC[C@@H]2C1=CC(=O)OC1 (stereo partly drawn)
inactive: [6] | [7]
active: [2] 4.2 µM | [9] 4.18 µM

C/C=C1/CN2C3CC1C1=CCC(=O)N4c5ccccc5[C@@]3(C[C@@H]2C2=C[C@H]3C5CC6N(CC[C@@]67c6ccccc6N(C2=O)[C@@H]37)C/C5=C/C)[C@H]14 (stereo partly drawn)
active: [8] 31.1 µM | [4] 14.9 µM | [9] 20.9 µM | [6] 1.33 µM | [7] 7.41 µM
inactive: [1]

CO[C@@]12c3c(C)cc(O)c4c(=O)occ(c34)C(=O)[C@@H]1[C@]13COC(=O)c4c(O)cc(C)c(c41)C(=O)[C@H]2[C@@H]3OC(C)=O
active: [8] 3.11 µM | [2] 5.94 µM | [6] 0.0075 µM
inactive: [1] | [3] | [4] | [9]

C[C@]12CCC3[C@@H](CC[C@@H]4C[C@@H](O)CC[C@]34CO)[C@@]1(O)CC[C@@H]2C1=CC(=O)OC1 (stereo partly drawn)
inactive: [6] | [7] | [10]
active: [2] 1.18 µM | [3] 2.36 µM | [9] 1.87 µM

C/C=C(\C)C(=O)O[C@@H]1[C@@H](O)[C@@H]2O[C@H]3[C@H](O[C@@H](CCCCC)CCCCCCC(=O)CCC(=O)OC[C@@H](O2)[C@H]1OC(=O)/C=C/c1ccccc1)O[C@H](C)[C@H](OC(C)=O)[C@@H]3O
active: [1] 0.188 µM | [2] 0.594 µM | [3] 0.0747 µM | [4] 0.0335 µM | [9] 0.0047 µM | [6] 0.0375 µM | [10] 0.086 µM
inactive: [5]

CC(C)CC1C(=O)O[C@H](C(C)C)C(=O)N(C)C(CC(C)C)C(=O)O[C@@H](C(C)C)C(=O)N(C)C(CC(C)C)C(=O)O[C@H](C(C)C)C(=O)N(C)C(CC(C)C)C(=O)O[C@@H](C(C)C)C(=O)N1C (stereo partly drawn)
active: [8] 4.4 µM | [3] 5.94 µM | [4] 6.68 µM | [6] 0.747 µM
inactive: [7]

CO[C@@H](/C=C/CC/C=C/C(=O)O)[C@@H](O)[C@H](C)/C=C(\C)[C@H](O)[C@H](C)C(=O)CCCC1CC(=O)NC(=O)C1
inactive: [1] | [2] | [3] | [4] | [5] | [9] | [7] | [10]

CC[C@H](C)[C@H]1NC(=O)[C@@H](NC(=O)C(C)[C@H](O)C(C)C)[C@@H](C)OC(=O)C2COC(=O)CNC(=O)/C=C\[C@]3(CO3)[C@@H](C)Oc3ccc(cc3)[C@H](NC1=O)C(=O)N(C)C(Cc1ccccc1)C(=O)NC(C(C)O)C(=O)N2 (stereo partly drawn) (X2-T[d(aIle)][X3][ξNMeF][ξT][ξS]; ester 1-C; linker 3-6 via G)
inactive: [1] | [3] | [4] | [5] | [7] | [10]

C/C=C/[C@@H]1[C@H]2C[C@@H](C)CC[C@@H]2C(C)=C[C@H]1C(=O)c1c(O)c(-c2ccc(O)cc2)c[nH]c1=O
active: [8] 22 µM | [2] 21.1 µM | [3] 23.6 µM | [10] 19.3 µM

c1ccc2nc3c(cc2c1)[nH]c1ccccc13
active: [7] 16.6 µM
inactive: [1] | [2] | [5] | [6]

C/C=C1/CN2CC[C@@]34c5ccccc5N(C)[C@@H]3[C@@H]2C[C@@H]1[C@H]4C(=O)OC
active: [10] 0.86 µM
inactive: [1] | [3] | [5] | [9] | [6] | [7]

CCC(=O)N[C@@H](C[C@H](C)C(Cl)(Cl)Cl)C(=O)N1C(=O)C=C(OC)[C@@H]1C[C@H](C)C(Cl)Cl
inactive: [1] | [4] | [5] | [9] | [7]
active: [10] 27.2 µM

CCCC[C@@H](C)/C=C1/CN2CCC[C@H]2[C@@](C)(O)[C@@H]1O
inactive: [1] | [3] | [4] | [5] | [9] | [6]

C=C(C)[C@H]1C(=O)c2c3c(cc4c5c(n1c24)[C@@]1(C)[C@@H](CC[C@H]2[C@](C)(/C=C/C=C(\C)C(=O)O)[C@@H](O)CC[C@@]21C)C5)C1=CC(C)(C)OC(C)(C)[C@H]1[C@@H]3O
inactive: [7] | [10]
active: [8] 2.2 µM | [2] 11.8 µM | [3] 11.8 µM | [4] 8.41 µM | [5] 18.8 µM | [6] 7.47 µM

C1=C2CCCN[C@H]2C2CC1[C@H]1CCCCN1C2 (stereo partly drawn)
inactive: [1] | [2] | [3] | [4] | [5] | [6] | [7] | [10]

CC[C@@H]1CN2CCC3(Nc4cccc(OC)c4C3=O)[C@@H]2C[C@@H]1/C(=C\OC)C(=O)OC (stereo partly drawn)
active: [10] 12.2 µM
inactive: [8] | [1] | [4] | [5] | [9] | [7]

CC[C@H]1CN2CCc3c([nH]c4cccc(OC)c34)[C@@H]2C[C@@H]1/C(=C\OC)C(=O)OC
active: [8] 24.7 µM | [10] 13.6 µM
inactive: [1] | [5] | [6]

C/C=C1/CN2CC[C@]34C(=C(C(=O)OC)[C@H]1C[C@H]23)Nc1ccccc14
inactive: [8] | [1] | [2] | [3] | [5] | [6]
active: [10] 19.3 µM

C/C(=C\[C@H](C)C(=O)C[C@H](O)CC1CC(=O)NC(=O)C1)[C@@H]1OC(=O)/C=C/CC/C=C/C=C/[C@@H]1C
inactive: [7] | [10]
active: [8] 44 µM | [2] 0.118 µM | [3] 0.118 µM | [4] 0.0668 µM | [9] 0.0526 µM | [6] 0.941 µM
